Measurements from PubChem BioAssay (Tox21).
Results filed as inconclusive are left out. Active and inactive are the calls of the source. Unless noted, calls follow the shape of the dose curve; as a rule, active = well fitted curve in the direction sought with a large enough effect in the repeat runs; inconclusive = weak or mixed curves; inactive = no such curve, though single readings can be large; an effect the other way counts as inactive or inconclusive.

How the values were obtained:
[1] = qHTS assay to identify aromatase inhibitors - cell viability counter screen (AID 743084);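 also: cells stimulated with testosterone during compound exposure; nearly all actives have a fitted effect of over 55% in size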; also: potency is read from the fitted curve at half-maximal effect
[2] = qHTS assay to identify small molecule that activate the aryl hydrocarbon receptor (AhR) signaling pathway - cell viability counter screen (AID 743086); also: nearly all actives have a fitted effect of over 45% in size; also: potency is read from the fitted curve at half-maximal effect
Method in brief: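 HepG2-AhR-luc (HG2L7.5c1) cells, 4000/well, treated 24 h at 37 C with compound; viability measured as CellTiter-Fluor fluorescence after 30 min in the same wells as the luciferase read.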

[3] = molecular target: Peroxisome proliferator-activated receptor gamma (Homo sapiens) (UniProt P37231); experiment: qHTS assay to identify small molecule antagonists of the peroxisome proliferator-activated receptor gamma (PPARg) signaling pathway (AID 743191; calls by dose curve; also: series mostly up to about 63 µM; nearly all actives have a fitted effect of over 30% in size)
Method in brief: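 GeneBLAzer PPARg UAS-bla HEK293H cells, 5 h post-plating, exposed to compounds 17 h at 37C. LiveBLAzer B/G FRET substrate added for 1 h at room temperature; beta-lactamase reporter read by fluorescence intensity.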

[4] = qHTS assay to identify small molecule antagonists of the peroxisome proliferator-activated receptor gamma (PPARg) signaling pathway - cell viability counter screen (AID 743194); also: nearly all actives have a fitted effect of over 55% in size; also: potency is read from the fitted curve at half-maximal effect
Method in brief: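 Cytotoxicity counter screen in PPARg-bla HEK293H cells, same wells as reporter assay. Compounds plus 50 nM rosiglitazone (final) for 17 h at 37 C, then viability read by CellTiter-Glo luminescence.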

[5] = qHTS assay for small molecule agonists of the antioxidant response element (ARE) signaling pathway (AID 743202; active = well fitted activation curve with a large enough effect in the signal ratio in the repeat runs, not every such curve was filed as active; the % refers to the signal ratio; also: potency is read from the fitted curve at half-maximal effect)
Method in brief: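 HepG2 ARE-bla reporter line, 2,000 cells/well; 5 h preincubation 37 C/5% CO2; compound (DMSO) 16 h 37 C; B/G FRET substrate 2 h RT; fluorescence intensity.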

[6] = qHTS assay for small molecule agonists of the antioxidant response element (ARE) signaling pathway - cell viability counter screen (AID 743203; calls by dose curve; also: nearly all actives have a fitted effect of over 55% in size; also: potency is read from the fitted curve at half-maximal effect)
Method in brief: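 Viability counter screen: stably transfected ARE-bla HepG2 line, 16 hrs compound exposure at 37C/5% CO2, ATP-based CellTiter-Glo luminescence measured in the reporter wells.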

[7] = qHTS assay for small molecule activators of the heat shock response signaling pathway - cell viability counter screen (AID 743209); also: nearly all actives have a fitted effect of over 50% in size; also: potency is read from the fitted curve at half-maximal effect
Method in brief: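 Viability of HSE-bla HeLa cells is measured with CellTiter-Glo in the wells already used for the reporter read. Compound exposure lasts 5 h at 37 C, and luminescence is read after 30 min at room temperature.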

[8] = qHTS assay for small molecule activators of the heat shock response signaling pathway (AID 743210; active = well fitted activation curve with a large enough effect in the signal ratio in the repeat runs, with a control signal flat, not every such curve was filed as active; the % refers to the signal ratio;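 also: HeLa cells with beta-lactamase reporter driven by heat shock elements; series mostly up to about 63 µM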)
Method in brief: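 Beta-lactamase reporter read-out: FRET substrate fluorescence after 2.5 h at RT, following 5 h compound treatment at 37 C of HeLa cells carrying HSE-driven bla reporter; quantitative HTS format.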

[9] = molecular target: Aryl hydrocarbon receptor (Homo sapiens) (UniProt P35869); experiment: qHTS assay to identify small molecule that activate the aryl hydrocarbon receptor (AhR) signaling pathway (AID 743085);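 also: HG2L7.5c1 human HepG2 liver cells with stably integrated DRE-driven firefly reporter; series mostly up to about 70 µM; nearly all actives have a fitted effect of over 15% in size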
Method in brief: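 Reporter assay in engineered HepG2 line HG2L7.5c1, whose plasmid carries twenty dioxin responsive elements upstream of firefly luciferase. Treatment lasted 24 h at 37C; ONE-Glo luminescence gauged induction.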

[10] = molecular target: Peroxisome proliferator-activated receptor gamma (Homo sapiens) (UniProt P37231); experiment: qHTS assay to identify small molecule agonists of the peroxisome proliferator-activated receptor gamma (PPARg) signaling pathway (AID 743094; active = well fitted activation curve with a large enough effect in the signal ratio in the repeat runs, not every such curve was filed as active; the % refers to the signal ratio)
Method in brief: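 Reporter activation was scored by fluorescence of cleaved LiveBLAzer B/G substrate (1 h, room temperature) in PPARg-bla HEK293H cells previously treated 17 h at 37C with DMSO-dissolved compounds.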

Measured: Potency

Chain of Aryl hydrocarbon receptor (Homo sapiens) (P35869 whole entry, looked up): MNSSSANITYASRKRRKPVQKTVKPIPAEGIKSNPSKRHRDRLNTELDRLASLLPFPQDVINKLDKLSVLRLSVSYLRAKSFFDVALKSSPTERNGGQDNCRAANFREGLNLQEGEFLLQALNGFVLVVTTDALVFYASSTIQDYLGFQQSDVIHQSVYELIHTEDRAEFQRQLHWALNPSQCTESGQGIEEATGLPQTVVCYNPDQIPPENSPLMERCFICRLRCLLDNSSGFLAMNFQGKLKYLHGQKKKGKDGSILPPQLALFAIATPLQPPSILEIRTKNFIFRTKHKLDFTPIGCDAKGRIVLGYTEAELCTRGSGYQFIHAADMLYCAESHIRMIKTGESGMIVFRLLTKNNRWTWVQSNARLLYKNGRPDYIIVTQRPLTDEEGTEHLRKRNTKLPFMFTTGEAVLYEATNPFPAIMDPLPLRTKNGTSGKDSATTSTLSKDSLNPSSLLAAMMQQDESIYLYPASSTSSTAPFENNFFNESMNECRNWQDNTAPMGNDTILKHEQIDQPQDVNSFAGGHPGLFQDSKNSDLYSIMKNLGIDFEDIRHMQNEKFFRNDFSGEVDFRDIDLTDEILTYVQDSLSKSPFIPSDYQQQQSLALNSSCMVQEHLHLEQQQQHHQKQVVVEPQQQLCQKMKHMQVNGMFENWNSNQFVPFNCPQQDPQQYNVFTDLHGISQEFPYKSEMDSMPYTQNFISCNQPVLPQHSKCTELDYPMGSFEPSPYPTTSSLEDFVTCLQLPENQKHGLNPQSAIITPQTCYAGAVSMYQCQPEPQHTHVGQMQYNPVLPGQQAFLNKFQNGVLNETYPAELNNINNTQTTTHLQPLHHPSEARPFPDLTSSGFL
Chain of Peroxisome proliferator-activated receptor gamma (Homo sapiens) (P37231 whole entry, looked up): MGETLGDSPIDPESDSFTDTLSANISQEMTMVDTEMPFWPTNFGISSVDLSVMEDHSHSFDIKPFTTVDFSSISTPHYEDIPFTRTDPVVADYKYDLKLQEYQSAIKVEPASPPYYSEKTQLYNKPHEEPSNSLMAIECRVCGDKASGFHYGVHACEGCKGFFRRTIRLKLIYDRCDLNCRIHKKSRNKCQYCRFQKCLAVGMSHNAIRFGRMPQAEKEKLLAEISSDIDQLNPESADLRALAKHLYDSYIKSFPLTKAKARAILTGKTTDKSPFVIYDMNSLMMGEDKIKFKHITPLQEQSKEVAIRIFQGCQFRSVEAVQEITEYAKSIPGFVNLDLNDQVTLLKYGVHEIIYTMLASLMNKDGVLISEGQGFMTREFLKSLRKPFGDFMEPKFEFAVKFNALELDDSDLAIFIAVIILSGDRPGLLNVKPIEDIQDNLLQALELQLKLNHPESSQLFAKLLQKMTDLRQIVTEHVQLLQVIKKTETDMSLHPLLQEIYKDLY

O=C(O)Cn1c(C(=O)Nc2nc(-c3ccccc3Cl)cs2)cc2ccccc21
active: [5] 21.1 µM
not listed: [8] | [9] | [10]
inactive: all other assays above

O=C(NS(=O)(=O)/C=C/c1cccs1)c1ccc(F)cc1Br
not listed: [5] | [9] | [10]
inactive: all other assays above

CC(=O)/C=C/C1C(C)=CCCC1(C)C (stereo unspecified)
not listed: [2] | [3]
inactive: all other assays above

CCCCCCCCCC(=O)OCC
not listed: [2] | [3]
inactive: all other assays above

CCC(=O)OC(C)(C)C1CC=C(C)CC1 (stereo unspecified)
inactive: [1] | [2] | [10] | [3] | [4] | [7]

CCCCCCCCN(C)C
inactive: [1] | [2] | [10] | [3] | [5] | [7]

CCOc1ccc2[nH]cc(C(=O)NCc3ccccc3)c(=O)c2n1
active: [5] 15.4 µM
not listed: [9]
inactive: all other assays above

COCCCCCCCCOCCC[Si](C)(O[Si](C)(C)C)O[Si](C)(C)C
inactive: [9] | [10]
active: [1] 30.6 µM | [7] 38.9 µM

CN(C)CCCOc1nn(Cc2ccccc2)c2ccccc12
not listed: [2] | [3] | [5]
inactive: all other assays above

CCOc1ccc(NC(=O)CC(C)=O)cc1
not listed: [3] | [9] | [10]
inactive: all other assays above

CCCOc1ccc2nc(NC(=O)OC)[nH]c2c1
not listed: [5] | [9]
inactive: all other assays above

Cc1cccc(Oc2ccccc2)c1
not listed: [6] | [9]
inactive: all other assays above

CCCCCCCC/C=C\CCCCCCCC(N)=O
not listed: [2] | [3]
inactive: all other assays above

c1ccc(OCc2ccc(CCCN3CCOCC3)cc2)cc1
not listed: [5] | [9]
inactive: all other assays above

Cc1ccc(C(N)=O)cc1N
not listed: [3] | [9]
inactive: all other assays above

Cc1c(Cn2ccnc2)c2ccccc2n1CCC(=O)O
not listed: [5] | [9]
inactive: all other assays above

CC(=O)N(CC(=O)N(C)C)c1ccccc1
inactive: [4] | [6] | [7] | [8]

Cc1cccc(C(C)(C)C)c1O
not listed: [2] | [6] | [9]
inactive: all other assays above

CC(Cc1cccc(C(F)(F)F)c1)NCCOC(=O)c1ccccc1 (stereo unspecified)
inactive: [9] | [10]
active: [4] 23.7 µM | [6] 23.7 µM | [7] 23.7 µM

NCc1ccccc1
inactive: [4] | [5] | [6] | [7] | [8]

CCCCOC(=O)c1ccccc1C(=O)OCC(CC)CCCC (stereo unspecified)
not listed: [1]
inactive: all other assays above

COc1ccc2[nH]c(S(=O)Cc3ncc(C)c(OC)c3C)nc2n1 (stereo unspecified)
inactive: [1] | [4] | [7]
active: [5] 10.6 µM

CCCC(C)C
not listed: [1] | [3]
inactive: all other assays above

CC[C@]12CCCN3CCc4c(n(c5ccccc45)C(=O)C1)[C@@H]32
inactive: [1] | [10] | [4] | [5] | [6] | [7]

CCCCCOC(=O)c1ccc(O)cc1
inactive: [9] | [2] | [10] | [4] | [6] | [7]

Oc1ccc(Cc2ccccc2)cc1
inactive: [2] | [4] | [6] | [7]

O=C1Nc2cc(Cl)ccc2Oc2ccccc21
inactive: [3] | [4] | [7] | [8]

CC(C(=O)O)c1ccc(C(=O)c2ccccc2)s1 (stereo unspecified)
inactive: [1] | [3] | [4] | [5] | [7]

NC(N)=N/N=C/c1c(Cl)cccc1Cl
not listed: [1] | [5] | [8]
inactive: all other assays above

CCN(CC)CCOC(=O)C1(c2ccccc2)CCCC1
not listed: [2] | [9]
inactive: all other assays above

CC[C@@H]1C[C@H](N(Cc2cc(C(F)(F)F)cc(C(F)(F)F)c2)C(C)=O)c2cc(C(F)(F)F)ccc2N1C(=O)OC(C)C
inactive: [2] | [10] | [3] | [4] | [7] | [8]

CC1=CC(=O)/C(=C(/C)O)C(=O)O1
inactive: [1] | [10] | [4] | [5] | [7] | [8]

CC(C)c1cccc(C(C)C)c1NC(=O)NS(=O)(=O)c1cc(C(C)(C)O)co1
inactive: [4] | [6] | [7] | [8]

COc1ccc([C@@H]2Sc3ccccc3N(CCN(C)C)C(=O)[C@@H]2OC(C)=O)cc1
inactive: [4] | [5] | [7]

O=[N+]([O-])c1cccc(Cl)c1Cl
inactive: [2] | [10] | [3] | [5] | [6] | [7]

Nc1cnn([C@@H]2O[C@H](CO)[C@@H](O)[C@H]2O)c(=O)n1
inactive: [2] | [4] | [5] | [6] | [7] | [8]

CC(C)(Oc1ccc(Cl)cc1)C(=O)OCCCOC(=O)C(C)(C)Oc1ccc(Cl)cc1
inactive: [4] | [5] | [6] | [7] | [8]

O=S1(=O)c2cccc3cccc(c23)N1CCCN1CCN(c2ccc(F)cc2)CC1
inactive: [2] | [10] | [3] | [4] | [6] | [7]

C=CC(C)(CCC=C(C)C)OC(=O)c1ccccc1 (stereo unspecified)
inactive: [2] | [4] | [5] | [6]

CCC(C)N(C)C(=O)c1cc2ccccc2c(-c2ccccc2Cl)n1 (stereo unspecified)
not listed: [1] | [5] | [10]
inactive: all other assays above

O=CNc1ccccc1
not listed: [1] | [2] | [3]
inactive: all other assays above

Cc1cc(NC(=O)C(=O)O)cc(C)c1Oc1ccc(O)c2c1CCC2
inactive: [2] | [5] | [7] | [8]

COC(Cc1ccccc1)OC
not listed: [1] | [2] | [6]
inactive: all other assays above

O=C(/C=C/c1ccc(O)c(O)c1)O[C@@H]1C[C@](O)(C(=O)O)C[C@@H](O)[C@H]1O
inactive: [2] | [4] | [6] | [7] | [8]

O=C(O)C(c1ccc(Cl)cc1)c1ccc(Cl)cc1
inactive: [1] | [4] | [5] | [6] | [7] | [8]

NC(N)=NN=C(/C=C/c1ccc([N+](=O)[O-])o1)/C=C/c1ccc([N+](=O)[O-])o1
active: [1] 5.31 µM | [2] 7.5 µM | [4] 2.11 µM | [6] 5.96 µM | [7] 5.31 µM

O=[N+]([O-])c1cc[n+]([O-])cc1
active: [6] 30.6 µM
inactive: [9] | [10] | [8]

Cn1sccc1=O
inactive: [9] | [10] | [3] | [4] | [6] | [7]

CCOC(=O)C1=C(C)NC(C)=C(C(=O)OC)C1c1cccc([N+](=O)[O-])c1 (stereo unspecified)
inactive: [1] | [10] | [4] | [5] | [7] | [8]

CC(=O)c1ccc2c(c1)[C@H](NC(=O)c1ccc(F)cc1)[C@@H](O)C(C)(C)O2
inactive: [9] | [2] | [10] | [4] | [6] | [7]

Nc1ccc(C(=O)N2CC3CC(CN(Cc4ccccc4)C3)C2)cc1
inactive: [4] | [5] | [6] | [7]

O=C(O)c1cn(C2CC2)c2cc(Cl)c(F)cc2c1=O
inactive: [4] | [5] | [6] | [7] | [8]

CC1CCc2cc(F)cc3c(=O)c(C(=O)O)cn1c23 (stereo unspecified)
inactive: [2] | [4] | [5] | [7] | [8]

COc1cc(C(C)(C)C)c(O)c(C(C)(C)C)c1
not listed: [1] | [3] | [9]
inactive: all other assays above

CCOC(=O)[C@H](CCc1ccccc1)N[C@H]1CCc2ccccc2N(CC(=O)O)C1=O
inactive: [9] | [2] | [4]

CC(C)(C)c1cc(O)c(C(C)(C)C)cc1O
inactive: [9] | [2] | [10] | [7]
